This passage reports log2 fold change results from the supplement of paper PMC10849652.

Assay in all cases: log2 fold change, soluble protein after heating vs DMSO (PISA); higher = thermal stabilisation; K562 cells, 10 uM, 30 min; active = over 0.2 and 3.5 SD of the protein, either way, in both replicates (recomputed)
Compound in assay [1]: CC1=C(C=C(C=C1)NC(=O)C2=CC(=CC=C2)C(C)(C)C#N)NC3=CC4=C(C=C3)N=CN(C4=O)C
Put shortly: (§1)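 K562 cells at 2×10^6 cells/mL were treated for 30 min with 10 μM compound, and aliquots were heated for 3 min over 48°C-58°C before pooling. Extraction used PBS with 0.5% NP-40 at 4°C, and soluble protein was the supernatant after 21,000xg for 90 min, measured by TMTpro 16plex LC-MS/MS with channel sums equalised. Thermal stability values, relative to control samples and from duplicates, are log2 fold changes.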

Compound in assay [2]: CC1=CC=C(C=C1)SC2=C3C=C(SC3=CN=C2)C(=O)N
The gist of the method: as §1

Compound in assay [3]: CCCCN(Cc1ccc(C(=O)NO)cc1)C(=O)Nc1ccccc1 [Nexturastat A]
Put shortly:
as §1

Compound in assay [4]: CCCS(=O)(=O)Nc1ccc(F)c(C(=O)c2c[nH]c3ncc(-c4ccc(Cl)cc4)cc23)c1F [vemurafenib]
The gist of the method: as §1

Compound in assay [5]: CCCS(=O)(=O)Nc1ccc(F)c(C(=O)c2c[nH]c3ncc(Cl)cc23)c1F
The gist of the method: as §1

Compound in assay [6]: CCCc1cc(C)[nH]c(=O)c1CNC(=O)c1cc(-c2ccnc(N3CCN(C)CC3)c2)cc2c1cnn2C(C)C
Put shortly: as §1

Compound in assay [7]: CCN(CC)Cc1ccc2cc(COC(=O)Nc3ccc(C(=O)NO)cc3)ccc2c1 [givinostat]
Put shortly:
as §1

Compound in assay [8]: CCN(CCCOc1ccc2c(Nc3cc(CC(=O)Nc4cccc(F)c4)[nH]n3)ncnc2c1)CCOP(=O)(O)O [barasertib]
Put shortly: as §1

Compound in assay [9]: CC1=C(C=C(C=C1)NC(=O)C2=CC(=CC=C2)N(C)C)NC(=O)C3=CC=C(C=C3)O
Put shortly: as §1

Compound in assay [10]: CC1=NC(=CC=C1)C2=C(N=C(N2)C(C)(C)C)C3=CC4=NC=CN=C4C=C3
The gist of the method: as §1

The full data set covers some 7,900 targets. This sample favours those with a hit. About 0.6% of all pairs of compound and target were hits. A number with no mark means an inactive call.

Chain of UniProt Q96PV7 (Q96PV7 whole entry, looked up): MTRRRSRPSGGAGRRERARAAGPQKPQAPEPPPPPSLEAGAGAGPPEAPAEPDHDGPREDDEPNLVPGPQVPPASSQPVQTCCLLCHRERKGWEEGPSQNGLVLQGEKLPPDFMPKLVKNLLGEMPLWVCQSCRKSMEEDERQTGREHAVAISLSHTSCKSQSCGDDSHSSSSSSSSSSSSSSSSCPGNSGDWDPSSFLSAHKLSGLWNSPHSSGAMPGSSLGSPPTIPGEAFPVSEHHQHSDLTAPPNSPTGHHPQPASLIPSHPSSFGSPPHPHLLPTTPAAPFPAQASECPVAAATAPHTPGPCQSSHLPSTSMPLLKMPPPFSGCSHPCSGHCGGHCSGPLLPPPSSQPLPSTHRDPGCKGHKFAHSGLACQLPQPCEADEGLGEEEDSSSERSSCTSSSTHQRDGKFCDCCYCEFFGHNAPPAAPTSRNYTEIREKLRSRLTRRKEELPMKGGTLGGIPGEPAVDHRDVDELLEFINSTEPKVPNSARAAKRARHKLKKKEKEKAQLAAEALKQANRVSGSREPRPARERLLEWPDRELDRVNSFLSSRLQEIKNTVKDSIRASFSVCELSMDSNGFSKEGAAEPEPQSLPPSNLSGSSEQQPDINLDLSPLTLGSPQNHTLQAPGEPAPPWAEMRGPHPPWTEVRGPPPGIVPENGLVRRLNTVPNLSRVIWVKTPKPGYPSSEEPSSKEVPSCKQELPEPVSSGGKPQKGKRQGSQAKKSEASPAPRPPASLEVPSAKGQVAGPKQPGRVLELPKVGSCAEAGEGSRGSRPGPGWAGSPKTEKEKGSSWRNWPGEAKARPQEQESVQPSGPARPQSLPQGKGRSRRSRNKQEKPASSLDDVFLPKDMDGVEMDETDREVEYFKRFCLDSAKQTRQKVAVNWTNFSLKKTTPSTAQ
Chain of UniProt O75822 (O75822 whole entry, looked up): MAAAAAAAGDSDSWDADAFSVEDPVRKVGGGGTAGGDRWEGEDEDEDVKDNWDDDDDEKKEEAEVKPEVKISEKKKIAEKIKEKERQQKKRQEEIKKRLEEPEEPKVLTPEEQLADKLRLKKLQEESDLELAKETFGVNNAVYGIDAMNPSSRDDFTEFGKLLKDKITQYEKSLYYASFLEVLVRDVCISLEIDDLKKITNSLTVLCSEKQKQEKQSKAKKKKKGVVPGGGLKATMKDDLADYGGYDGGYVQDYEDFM
Chain of UniProt Q8WV16 (Q8WV16 whole entry, looked up): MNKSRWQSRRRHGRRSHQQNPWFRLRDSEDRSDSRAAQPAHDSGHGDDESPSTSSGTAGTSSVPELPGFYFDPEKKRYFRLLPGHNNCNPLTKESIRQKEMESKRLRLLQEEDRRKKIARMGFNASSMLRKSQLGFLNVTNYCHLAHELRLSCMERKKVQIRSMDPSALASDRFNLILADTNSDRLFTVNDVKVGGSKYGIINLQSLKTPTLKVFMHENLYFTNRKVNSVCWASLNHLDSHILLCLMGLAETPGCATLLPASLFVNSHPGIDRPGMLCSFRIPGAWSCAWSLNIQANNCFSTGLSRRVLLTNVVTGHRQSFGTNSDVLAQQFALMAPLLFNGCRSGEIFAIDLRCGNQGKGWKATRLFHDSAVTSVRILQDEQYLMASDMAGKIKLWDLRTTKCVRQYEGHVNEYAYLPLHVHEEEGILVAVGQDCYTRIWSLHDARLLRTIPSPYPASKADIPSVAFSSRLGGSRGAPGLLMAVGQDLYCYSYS
Chain of UniProt Q15910 (Q15910 whole entry, looked up): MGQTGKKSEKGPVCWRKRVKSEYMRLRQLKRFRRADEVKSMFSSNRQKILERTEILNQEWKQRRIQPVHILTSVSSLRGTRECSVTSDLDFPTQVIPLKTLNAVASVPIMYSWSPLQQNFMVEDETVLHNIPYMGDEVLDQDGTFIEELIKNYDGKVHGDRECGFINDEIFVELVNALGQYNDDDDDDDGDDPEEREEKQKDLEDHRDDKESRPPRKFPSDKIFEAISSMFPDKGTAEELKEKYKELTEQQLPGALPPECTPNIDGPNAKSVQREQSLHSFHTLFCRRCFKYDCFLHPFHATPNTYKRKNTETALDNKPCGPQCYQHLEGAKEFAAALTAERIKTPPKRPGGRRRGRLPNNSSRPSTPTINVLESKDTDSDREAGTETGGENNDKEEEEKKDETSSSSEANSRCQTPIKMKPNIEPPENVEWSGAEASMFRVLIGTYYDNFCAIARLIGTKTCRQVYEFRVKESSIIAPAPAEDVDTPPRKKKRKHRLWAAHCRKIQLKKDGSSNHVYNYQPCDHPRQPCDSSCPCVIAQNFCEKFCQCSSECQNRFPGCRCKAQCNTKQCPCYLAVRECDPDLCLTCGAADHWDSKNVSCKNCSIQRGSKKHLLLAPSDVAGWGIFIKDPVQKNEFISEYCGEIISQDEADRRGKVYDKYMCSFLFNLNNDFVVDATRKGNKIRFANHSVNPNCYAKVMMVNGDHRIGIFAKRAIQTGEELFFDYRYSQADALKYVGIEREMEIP
Chain of UniProt Q86YN1 (Q86YN1 whole entry, looked up): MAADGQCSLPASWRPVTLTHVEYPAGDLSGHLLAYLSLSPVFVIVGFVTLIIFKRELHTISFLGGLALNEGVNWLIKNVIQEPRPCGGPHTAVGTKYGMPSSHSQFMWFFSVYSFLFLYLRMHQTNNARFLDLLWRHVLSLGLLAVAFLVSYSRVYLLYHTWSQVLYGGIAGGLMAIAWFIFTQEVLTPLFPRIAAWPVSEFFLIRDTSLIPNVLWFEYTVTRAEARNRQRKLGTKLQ
Chain of UniProt Q6UX07 (Q6UX07 whole entry, looked up): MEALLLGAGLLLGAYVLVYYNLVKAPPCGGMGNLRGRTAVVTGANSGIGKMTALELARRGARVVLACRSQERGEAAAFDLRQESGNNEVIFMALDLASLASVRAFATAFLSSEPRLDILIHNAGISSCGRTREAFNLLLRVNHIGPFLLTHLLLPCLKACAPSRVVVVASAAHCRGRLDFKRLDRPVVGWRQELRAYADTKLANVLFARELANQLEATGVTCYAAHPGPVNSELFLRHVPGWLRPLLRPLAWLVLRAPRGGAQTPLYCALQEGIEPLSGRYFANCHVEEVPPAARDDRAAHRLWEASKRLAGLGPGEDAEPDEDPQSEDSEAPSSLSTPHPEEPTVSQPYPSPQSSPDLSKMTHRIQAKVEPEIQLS
Chain of UniProt Q9H777 (Q9H777 whole entry, looked up): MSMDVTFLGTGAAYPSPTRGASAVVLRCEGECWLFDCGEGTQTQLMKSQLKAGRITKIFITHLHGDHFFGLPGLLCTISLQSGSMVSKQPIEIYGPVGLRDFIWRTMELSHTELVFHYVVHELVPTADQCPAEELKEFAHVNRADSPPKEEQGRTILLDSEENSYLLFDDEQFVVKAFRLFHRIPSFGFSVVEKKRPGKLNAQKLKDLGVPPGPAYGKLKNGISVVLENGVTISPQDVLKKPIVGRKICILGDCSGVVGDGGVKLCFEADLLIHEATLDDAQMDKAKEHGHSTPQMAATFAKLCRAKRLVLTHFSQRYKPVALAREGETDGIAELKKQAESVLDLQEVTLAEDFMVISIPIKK
Chain of UniProt O15121 (O15121 whole entry, looked up): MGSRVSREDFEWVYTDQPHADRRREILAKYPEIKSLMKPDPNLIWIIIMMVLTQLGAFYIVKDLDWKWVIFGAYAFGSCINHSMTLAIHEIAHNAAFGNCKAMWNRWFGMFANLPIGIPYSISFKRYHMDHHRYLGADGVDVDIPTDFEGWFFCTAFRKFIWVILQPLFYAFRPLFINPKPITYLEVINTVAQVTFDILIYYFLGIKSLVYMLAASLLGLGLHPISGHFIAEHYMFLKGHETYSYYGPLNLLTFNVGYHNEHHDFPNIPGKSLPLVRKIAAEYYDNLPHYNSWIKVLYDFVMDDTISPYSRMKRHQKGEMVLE
Chain of UniProt Q6P1L5 (Q6P1L5 whole entry, looked up): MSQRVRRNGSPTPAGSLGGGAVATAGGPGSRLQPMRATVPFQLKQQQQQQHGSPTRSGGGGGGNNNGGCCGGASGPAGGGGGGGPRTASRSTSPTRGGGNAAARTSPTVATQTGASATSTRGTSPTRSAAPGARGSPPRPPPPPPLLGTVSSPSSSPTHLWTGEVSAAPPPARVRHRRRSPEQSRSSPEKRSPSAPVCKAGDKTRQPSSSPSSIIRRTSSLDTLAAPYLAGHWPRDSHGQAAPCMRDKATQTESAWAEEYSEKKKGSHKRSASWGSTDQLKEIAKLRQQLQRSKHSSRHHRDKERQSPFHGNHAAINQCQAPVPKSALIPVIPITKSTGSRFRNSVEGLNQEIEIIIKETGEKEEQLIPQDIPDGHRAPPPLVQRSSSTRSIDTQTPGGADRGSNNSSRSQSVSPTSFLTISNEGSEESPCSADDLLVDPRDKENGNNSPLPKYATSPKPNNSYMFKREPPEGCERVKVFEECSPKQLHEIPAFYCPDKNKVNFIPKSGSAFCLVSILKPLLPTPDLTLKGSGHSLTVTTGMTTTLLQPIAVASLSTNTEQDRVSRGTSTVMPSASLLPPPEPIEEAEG
Chain of UniProt P0CG12 (P0CG12 whole entry, looked up): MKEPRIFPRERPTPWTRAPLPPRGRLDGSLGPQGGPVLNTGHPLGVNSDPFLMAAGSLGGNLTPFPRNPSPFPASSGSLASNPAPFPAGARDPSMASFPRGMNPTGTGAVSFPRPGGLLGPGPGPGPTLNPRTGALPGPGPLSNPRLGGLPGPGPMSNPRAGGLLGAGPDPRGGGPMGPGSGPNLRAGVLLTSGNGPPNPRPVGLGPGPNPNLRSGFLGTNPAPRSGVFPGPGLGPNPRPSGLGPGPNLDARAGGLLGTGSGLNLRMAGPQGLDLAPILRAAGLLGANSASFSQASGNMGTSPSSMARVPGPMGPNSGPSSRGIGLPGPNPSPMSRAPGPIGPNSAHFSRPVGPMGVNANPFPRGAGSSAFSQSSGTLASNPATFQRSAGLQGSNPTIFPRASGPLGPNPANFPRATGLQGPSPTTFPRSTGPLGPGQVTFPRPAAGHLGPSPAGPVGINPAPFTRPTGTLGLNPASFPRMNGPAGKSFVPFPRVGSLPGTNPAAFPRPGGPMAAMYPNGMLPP

On to DEGS1 (UniProt O15121), for which the log2 fold change in [1] is -0.088; in [2], 0.003; in assay [3], -0.062; in [4], -0.185; in [5], 0.033; in assay [6] it was -0.053. The log2 fold change in [7] is -0.023; in [8] it was -0.018.
Turning to EIF4G1 (UniProt Q04637), the log2 fold change in [4] is -0.071.
DCAF12 (UniProt Q5T6F0): the log2 fold change was -0.136 in assay [1] and 0.08 in assay [6].
For the target DERPC (UniProt P0CG12), the log2 fold change in [9] was -0.052; in assay [10], 0.005; in assay [4], 0.07; in assay [6], -0.029; in assay [7], 0.454 (active); in assay [8], 0.012.
For DOLPP1 (UniProt Q86YN1), the log2 fold change in [9] is 0.012; in assay [2], -0.094; in [10] it was 0.026; in [4], -0.057; in assay [5], -0.042; in [6], -0.018. For the same target, the values for the log2 fold change in [7] and in assay [8] were -0.027 and 0.057, respectively.
DENND1A isoform 6 (UniProt Q8TEH3): the log2 fold change in [2] is 0.025; in [10] it was -0.009; in assay [4], -0.119; in [5], 0.114; in [8] it was 0.293.
Regarding ELAC1 (UniProt Q9H777), the log2 fold change was 0.003 in assay [1]; -0.051 in [2]; -0.049 in assay [10]; 0.011 in assay [3]; -0.017 in assay [4]; 0.007 in [5]. Moreover, the log2 fold change in [7] is -0.023.
As for DCAF4 (UniProt Q8WV16), the log2 fold change is 0.03 in assay [1], 0.072 in assay [9], -0.132 in assay [3] and -0.061 in assay [6].
For DHPS (UniProt M0R1T2), the log2 fold change is 0.118 in assay [1] and 0.11 in assay [8].
In the case of DHRS13 (UniProt Q6UX07), the log2 fold change in assay [1] is -0.106; in assay [9] it was 0.027; in assay [10] it was -0.055; in assay [4], -0.062; in assay [6], 0.084; in assay [7] it was 0.249.
As to EZH2 isoform 2 (UniProt Q15910), the log2 fold change in [1] is 0.063; in assay [2], 0.127; in assay [10], 0.149; in [3], -0.173; in [4], 0.377; in [5], 0. Further, the log2 fold change in assay [6] is 0.949 (active); in assay [7] it was 0.097; in assay [8] it was 0.045.
For the target DNAJB1 (UniProt M0R128), the figures for the log2 fold change in assay [4] and in assay [8] were -0.002 and 0.135, respectively.
For FAM117B (UniProt Q6P1L5), the log2 fold change in [9] was -0.035; in assay [10], -0.126; in [3], 0.394; in assay [4], 0.043; in assay [7], 0.212.
In the case of FAM193B (UniProt Q96PV7), the log2 fold change in [1] is -0.16; in assay [2], -0.114; in assay [10], -0.034; in assay [3], 0.054; in assay [4], -0.114; in assay [5], 0.005. Also, the log2 fold change in assay [8] was 0.045.
DPYSL2 (UniProt Q16555): the log2 fold change in [1] is -0.056; in assay [2], 0.03; in assay [10], 0.033; in assay [3] it was -0.176; in assay [4], -0.056; in [5] it was -0.002. Also, the log2 fold change in [6] is -0.065; in [7], 0.03; in [8] it was 0.
Turning to CTSS (UniProt P25774), the log2 fold change in assay [1] was 0.032; in [9] it was -0.045; in assay [10] it was -0.068; in assay [4] it was -0.053.
EIF3J isoform 2 (UniProt O75822): the log2 fold change in assay [1] was -0.1; in assay [2], 0.032; in assay [10], -0.02; in [3] it was 0.048; in assay [4] it was -0.17; in [5] it was -0.062. The log2 fold change in [6] is -0.613; in assay [7], -0.129; in assay [8], -0.071.
